# Results from PubChem BioAssay (NCATS).
# A number with no mark means an inactive call. Inconclusive results are not listed. The list shows a part of the results. Where a call stands in place of a potency, no number is given. Activity calls are given as the source filed them. Unless noted, the call rests on the fitted dose curve; in most records, active means well fitted curve in the direction sought with a large enough effect; inconclusive means small, poorly fitted or top-dose-only effect, or another doubt; inactive means no such curve, though single readings can be large; an effect the other way counts as inactive or inconclusive.
# Key:
# [1] = target: Rap guanine nucleotide exchange factor 3 (Homo sapiens) (UniProt O95398); experiment: Confirmatory qHTS for antagonist of cAMP-regulated guanine nucleotide exchange factor 3 (EPAC1) (AID 1645880); conditions: EPAC1 Rap1B-BODIPY-GDP exchange, fluorescence; activity, negative = inhibition: at 115 µM (top of the series); further: nearly all actives have a fitted effect of over 55% in size; further: potency means the concentration at half of the fitted maximal effect
# Procedure, shortened: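 Released BODIPY-GDP fluoresces less than Rap1-bound BODIPY-GDP; the signal is followed at 480/540 nm at 5-min intervals over 30 min, after 5 min at room temperature. Reactions contain 100 nM EPAC1, 250 nM RAP1B-BODIPY-GDP and 50 uM GDP; results are normalized to ATA and DMSO.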
# [2] = target: Rap guanine nucleotide exchange factor 4 (Homo sapiens) (UniProt Q8WZA2); experiment: Confirmatory qHTS for antagonist of cAMP-regulated guanine nucleotide exchange factor 4 (EPAC2) (AID 1645885); further: nearly all actives have a fitted effect of over 25% in size; further: potency means the concentration at half of the fitted maximal effect
# [3] = target: Rap guanine nucleotide exchange factor 3 (Homo sapiens) (UniProt O95398); experiment: Counterscreen qHTS for antagonist of cAMP-regulated guanine nucleotide exchange factor 3 (EPAC1) (AID 1645888)
# Procedure, shortened: (§1)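 Measured: fluorescence of BODIPY-GDP bound to Rap1B, which falls as exchange proceeds. Conditions include 50 uM competing GDP, 5 and 30 min reads, and a later cAMP challenge for antagonist detection.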
# [4] = target: Rap guanine nucleotide exchange factor 3 (Homo sapiens) (UniProt O95398); experiment: Counterscreen qHTS for agonist of cAMP-regulated guanine nucleotide exchange factor 3 (EPAC1) (AID 1645889); further: nearly all actives have a fitted effect of over 40% in size; further: potency means the concentration at half of the fitted maximal effect
# Procedure, shortened: as §1
# [5] = target: Tumor susceptibility gene 101 protein (Homo sapiens) (UniProt Q99816); experiment: qHTS Assay for Iinhibitors of HIV-1 Budding by Blocking the Interaction of PTAP/TSG101: Hit Validation (AID 651600); further: nearly all actives have a fitted effect of over 70% in size; further: potency means the concentration at half of the fitted maximal effect
# Procedure, shortened: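 Measuring PTAP–Tsg101 interaction by FP: protein at 10 uM and fluorescent peptide at 50 nM (final), buffer 10 mM HEPES pH 7.5 with 0.15 M NaCl, 3 mM EDTA, 0.1 mM TCEP, 0.01% Tween 20; 20 min incubation, r.t.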
# [6] = target: Flap endonuclease 1 (Homo sapiens) (UniProt P39748); experiment: qHTS Assay for the Inhibitors of FEN1: Confirmatory Assay for Cherry-picked Compounds (AID 720498); conditions: FEN1 flap cleavage, TAMRA/BHQ2 fluorogenic DNA substrate; further: potency means the concentration at half of the fitted maximal effect; nearly all actives have a fitted effect of over 60% in size
# Procedure, shortened: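 Human FEN1 (10 nM reagent) was preincubated with compounds for 15 min at room temperature, then 50 nM final double-flap DNA substrate (5'-TAMRA flap, BHQ-2 quencher strand) was added. Fluorescence (ex 525/em 598 nm) was read at 0 and 15 min.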
# [7] = target: DNA polymerase kappa (Homo sapiens) (UniProt Q9UBT6); experiment: qHTS for Inhibitors of Polymerase Kappa: Confirmatory Assay for Cherry-picked Compounds (AID 720501); conditions: purified Pol-kappa, fluorescent strand-displacement substrate; further: potency means the concentration at half of the fitted maximal effect
# Procedure, shortened: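 Human Pol-kappa, dispensed at 10 nM, was preincubated with compounds for 15 min at room temperature. Reactions were started with primer/template substrate (50 nM final) carrying a TAMRA reporter strand and BHQ-2-quenched template, and fluorescence (ex 525/em 598 nm) was read at 0 and 10 min.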
# [8] = target: Lysosomal acid glucosylceramidase (Homo sapiens) (UniProt P04062); experiment: Glucocerebrosidase-p2 (AID 348; in the data active means potency below about 10 µM; further: potency means the concentration at half of the fitted maximal effect); conditions: purified GBA, blue fluorogenic substrate, 40 min
# Procedure, shortened: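 Normal human glucocerebrosidase (0.2 nM) with blue fluorogenic substrate (80 uM final) in citrate/phosphate pH 5.9 with 10mM sodium taurocholate, 0.01% tween-20; 40 min RT, NaOH/glycine stop; fluorescence Ex 365/Em 440; AC50 from a titration from 0.6 nM upwards.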
# [9] = Stat Signaling Pathway (AID 446; active means well fitted curve in either direction with a large enough effect, not every such curve was filed as active;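 further: ME-180 cervical cancer cells given 40 pM IL-6 alongside compound; SIE-controlled beta-lactamase reporter measured as 460/530 nm FRET emission ratio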)
# Procedure, shortened: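 Emission at 460 and 530 nm (excitation 405 nm) reports SIE-controlled beta-lactamase in ME-180 cells. Cells received compound with 40 pM IL-6 for 5 hrs at 37 C; data scaled between 300 pM IL-6 and 125 nM JAK-inhibitor controls.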
# [10] = target: Glucocorticoid receptor (Homo sapiens) (UniProt P04150); experiment: GR-GFP Redistribution (AID 450;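 active means compounds whose dose series gives a full or clear partial fitted curve of increased nuclear translocation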; further: potency means the concentration at half of the fitted maximal effect); conditions: U2OS GR-GFP nuclear translocation, laser cytometry, 2 h
# [11] = target: Glucocorticoid receptor (Homo sapiens) (UniProt P04150); experiment: GR-EFC Redistribution (AID 451; calls by dose curve; further: potency means the concentration at half of the fitted maximal effect); conditions: CHO-K1 GR-EFC translocation, beta-gal luminescence, 2 h
# Procedure, shortened: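 CHO-K1 cells stably expressing nuclear-localized β-gal enzyme acceptor and GR fused C-terminally to the enzyme donor fragment; ligand-driven nuclear translocation restores β-gal by complementation. Compounds titrated up to 46 uM final, 2 h at 37 °C; luminescence read.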
# [12] = target: Mitogen-activated protein kinase 10 (Mus musculus) (UniProt Q61831); experiment: JNK3 AlphaScreen Assay (AID 530; active means well fitted curve in either direction with a large enough effect, not every such curve was filed as active;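 further: kinase came from lysate of stimulated human HepG2 cells; signal reports phosphorylation of biotinylated GST-cJun 1-79 at Ser73 with 10 µM ATP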)
# Procedure, shortened: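 Biotinylated GST-cJun(1-79) served as substrate for JNK3 in HepG2 lysates stimulated with IL-1beta and TNF-alpha. ATP was 10 uM final, pH 7.6. Ser73 phosphorylation was quantified by AlphaScreen (680 nm excitation).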
# [13] = target: 3',5'-cyclic-AMP phosphodiesterase 4B (Homo sapiens) (UniProt Q07343); experiment: qHTS Assay for Inhibitors of PDE-IV (AID 607; active means well fitted activation curve with a large enough effect in the main read-out, with a control signal flat, not every such curve was filed as active)
# Procedure, shortened: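 The readout is membrane depolarisation from a cAMP-sensing CNG channel, detected with a potential dye at ex 535/em 590. Cells were HEK293-derived (endogenous PDE-IV) at 1000 cells/well, titrated up to 22.9 uM final.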
# [14] = target: Cytochrome P450 3A4 (Homo sapiens) (UniProt P08684); experiment: qHTS Assay for Activators of Cytochrome P450 3A4 (AID 885); further: nearly all actives have a fitted effect of over 65% in size
# Procedure, shortened: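 Activators are scored by enhanced luminescence from CYP3A4 conversion of luciferin-PPXE (25uM, equal to KM) to luciferin, after 60 min at RT with an NADPH-regenerating system.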
# [15] = NFAT Signaling Pathway (AID 444; active means well fitted curve in either direction with a large enough effect, not every such curve was filed as active;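 further: carbachol stimulus at about its EC50 of 1 µM final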); conditions: Jurkat NFAT-bla M1, carbachol, beta-lactamase ratio, 5 h; at 7.69 µM (top of the series) unless noted
# Procedure, shortened: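 Jurkat cells carrying an NFAT-driven β-lactamase reporter and co-transfected muscarinic M1 receptor were treated with compound plus carbachol (1 uM final, an EC50 level) for 5 h at 37 °C. CCF4 loading followed for 1 h at RT; 460/530 nm ratio gave %activity.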
# [16] = target: Cytochrome P450 3A4 (Homo sapiens) (UniProt P08684); experiment: qHTS Assay for Inhibitors and Substrates of Cytochrome P450 3A4 (AID 884); further: potency means the concentration at half of the fitted maximal effect; nearly all actives have a fitted effect of over 50% in size
# Procedure, shortened: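 Luminescent readout of luciferin produced by CYP3A4 (20 nM) dealkylation of Luciferin-PPXE, 25 uM (its KM). NADPH-driven reaction ran 60 min at RT after 10 min compound preincubation; data scaled to 57 uM ketoconazole as 100% inhibition.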
# [17] = AP1 Signaling Pathway (AID 357; active means well fitted curve in either direction with a large enough effect, not every such curve was filed as active;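 further: ME-180 reporter cells stimulated with EGF at its EC50 level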); conditions: ME-180 (cervical carcinoma) AP-1-bla reporter, EGF-induced, beta-lactamase ratio, 5 h; at 7.69 µM (top of the series) unless noted
# Procedure, shortened: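 Beta-lactamase reporter under AP-1 response element, ME-180 background. Stimulus: EC50 EGF. Compound exposure 5 h, 37 °C. Detection: CCF4, 2.5 h RT, 460/530 nm. Values: AC50 from titration.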
# Sequence of 3',5'-cyclic-AMP phosphodiesterase 4B (Homo sapiens) (Q07343 whole entry, looked up): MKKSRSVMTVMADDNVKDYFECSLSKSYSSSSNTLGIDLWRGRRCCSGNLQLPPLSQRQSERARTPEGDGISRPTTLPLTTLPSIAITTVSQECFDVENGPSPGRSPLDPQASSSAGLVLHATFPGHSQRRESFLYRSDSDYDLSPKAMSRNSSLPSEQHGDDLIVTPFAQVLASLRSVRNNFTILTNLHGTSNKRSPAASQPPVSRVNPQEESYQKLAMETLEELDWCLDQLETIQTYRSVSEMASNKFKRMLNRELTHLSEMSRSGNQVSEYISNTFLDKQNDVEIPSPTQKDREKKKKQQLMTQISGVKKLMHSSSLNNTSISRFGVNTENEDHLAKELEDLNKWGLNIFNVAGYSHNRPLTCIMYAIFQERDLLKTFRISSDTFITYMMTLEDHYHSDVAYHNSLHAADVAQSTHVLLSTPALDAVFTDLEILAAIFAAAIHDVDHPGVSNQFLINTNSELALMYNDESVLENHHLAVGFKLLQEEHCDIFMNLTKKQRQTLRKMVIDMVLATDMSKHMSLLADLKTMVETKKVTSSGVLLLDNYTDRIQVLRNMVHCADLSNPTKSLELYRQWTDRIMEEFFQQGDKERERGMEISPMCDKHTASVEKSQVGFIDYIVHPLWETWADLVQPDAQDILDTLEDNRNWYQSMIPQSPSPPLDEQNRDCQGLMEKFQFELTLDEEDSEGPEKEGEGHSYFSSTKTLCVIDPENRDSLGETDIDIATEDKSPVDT
# Sequence of Lysosomal acid glucosylceramidase (Homo sapiens) (P04062 whole entry, looked up): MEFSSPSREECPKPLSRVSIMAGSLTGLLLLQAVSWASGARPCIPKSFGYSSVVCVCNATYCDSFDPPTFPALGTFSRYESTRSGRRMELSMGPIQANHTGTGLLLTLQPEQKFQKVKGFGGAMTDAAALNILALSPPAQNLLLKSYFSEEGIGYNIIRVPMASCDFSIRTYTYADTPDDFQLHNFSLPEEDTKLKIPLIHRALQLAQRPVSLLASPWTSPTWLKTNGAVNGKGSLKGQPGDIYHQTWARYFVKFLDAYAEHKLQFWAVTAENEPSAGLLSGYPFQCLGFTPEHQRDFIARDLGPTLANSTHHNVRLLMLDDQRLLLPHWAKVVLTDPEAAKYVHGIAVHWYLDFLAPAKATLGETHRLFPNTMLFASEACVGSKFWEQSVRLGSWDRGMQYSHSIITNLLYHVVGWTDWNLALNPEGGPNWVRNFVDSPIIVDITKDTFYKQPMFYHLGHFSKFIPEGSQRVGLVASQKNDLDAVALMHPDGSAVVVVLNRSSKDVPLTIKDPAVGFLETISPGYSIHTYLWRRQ
# Sequence of Rap guanine nucleotide exchange factor 3 (Homo sapiens) (O95398 whole entry, looked up): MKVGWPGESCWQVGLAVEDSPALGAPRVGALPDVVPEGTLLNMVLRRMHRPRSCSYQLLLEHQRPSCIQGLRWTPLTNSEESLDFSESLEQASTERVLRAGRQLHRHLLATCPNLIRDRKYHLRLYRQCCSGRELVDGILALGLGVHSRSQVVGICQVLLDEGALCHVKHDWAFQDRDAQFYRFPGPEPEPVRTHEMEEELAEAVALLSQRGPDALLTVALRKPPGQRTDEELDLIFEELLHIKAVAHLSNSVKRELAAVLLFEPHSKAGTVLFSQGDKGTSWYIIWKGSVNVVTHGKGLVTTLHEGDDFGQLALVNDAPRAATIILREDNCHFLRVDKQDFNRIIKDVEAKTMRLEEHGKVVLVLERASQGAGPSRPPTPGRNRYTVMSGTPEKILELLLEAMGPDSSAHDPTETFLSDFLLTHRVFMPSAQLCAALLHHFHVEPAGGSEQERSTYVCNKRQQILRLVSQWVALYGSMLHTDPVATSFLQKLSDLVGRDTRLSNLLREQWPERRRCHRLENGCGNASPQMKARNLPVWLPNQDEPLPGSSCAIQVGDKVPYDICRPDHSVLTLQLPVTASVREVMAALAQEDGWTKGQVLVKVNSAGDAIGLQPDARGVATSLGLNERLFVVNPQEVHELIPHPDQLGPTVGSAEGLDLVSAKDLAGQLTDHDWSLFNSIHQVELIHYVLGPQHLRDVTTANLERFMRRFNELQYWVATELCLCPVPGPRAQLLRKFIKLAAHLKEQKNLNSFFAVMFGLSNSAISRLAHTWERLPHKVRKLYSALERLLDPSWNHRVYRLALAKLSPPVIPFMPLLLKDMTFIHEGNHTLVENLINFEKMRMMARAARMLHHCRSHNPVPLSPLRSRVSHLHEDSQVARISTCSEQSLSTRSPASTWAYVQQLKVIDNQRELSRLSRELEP
# Sequence of Tumor susceptibility gene 101 protein (Homo sapiens) (Q99816 whole entry, looked up): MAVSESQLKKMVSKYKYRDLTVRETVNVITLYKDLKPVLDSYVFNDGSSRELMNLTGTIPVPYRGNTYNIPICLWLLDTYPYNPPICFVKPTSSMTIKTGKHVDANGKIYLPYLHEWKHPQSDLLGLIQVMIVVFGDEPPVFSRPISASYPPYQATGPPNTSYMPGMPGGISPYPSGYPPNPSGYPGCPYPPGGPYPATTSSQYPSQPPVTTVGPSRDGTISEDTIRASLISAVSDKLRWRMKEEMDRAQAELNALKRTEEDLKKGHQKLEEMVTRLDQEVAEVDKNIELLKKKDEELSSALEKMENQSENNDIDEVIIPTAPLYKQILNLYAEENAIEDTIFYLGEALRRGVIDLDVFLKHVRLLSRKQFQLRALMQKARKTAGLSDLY
# Sequence of Cytochrome P450 3A4 (Homo sapiens) (P08684 whole entry, looked up): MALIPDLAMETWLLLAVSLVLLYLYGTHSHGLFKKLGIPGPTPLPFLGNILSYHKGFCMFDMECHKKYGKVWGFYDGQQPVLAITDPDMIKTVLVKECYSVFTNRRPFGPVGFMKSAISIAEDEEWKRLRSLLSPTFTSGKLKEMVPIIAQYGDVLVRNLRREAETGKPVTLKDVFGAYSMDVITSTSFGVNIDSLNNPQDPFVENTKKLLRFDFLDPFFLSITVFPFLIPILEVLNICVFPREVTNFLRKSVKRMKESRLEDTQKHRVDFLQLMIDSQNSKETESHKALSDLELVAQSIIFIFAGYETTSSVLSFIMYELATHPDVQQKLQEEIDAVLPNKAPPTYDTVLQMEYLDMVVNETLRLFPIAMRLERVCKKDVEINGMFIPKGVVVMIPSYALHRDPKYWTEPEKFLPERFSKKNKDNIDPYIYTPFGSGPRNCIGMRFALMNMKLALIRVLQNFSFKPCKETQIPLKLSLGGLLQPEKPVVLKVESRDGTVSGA
# Sequence of Rap guanine nucleotide exchange factor 4 (Homo sapiens) (Q8WZA2 whole entry, looked up): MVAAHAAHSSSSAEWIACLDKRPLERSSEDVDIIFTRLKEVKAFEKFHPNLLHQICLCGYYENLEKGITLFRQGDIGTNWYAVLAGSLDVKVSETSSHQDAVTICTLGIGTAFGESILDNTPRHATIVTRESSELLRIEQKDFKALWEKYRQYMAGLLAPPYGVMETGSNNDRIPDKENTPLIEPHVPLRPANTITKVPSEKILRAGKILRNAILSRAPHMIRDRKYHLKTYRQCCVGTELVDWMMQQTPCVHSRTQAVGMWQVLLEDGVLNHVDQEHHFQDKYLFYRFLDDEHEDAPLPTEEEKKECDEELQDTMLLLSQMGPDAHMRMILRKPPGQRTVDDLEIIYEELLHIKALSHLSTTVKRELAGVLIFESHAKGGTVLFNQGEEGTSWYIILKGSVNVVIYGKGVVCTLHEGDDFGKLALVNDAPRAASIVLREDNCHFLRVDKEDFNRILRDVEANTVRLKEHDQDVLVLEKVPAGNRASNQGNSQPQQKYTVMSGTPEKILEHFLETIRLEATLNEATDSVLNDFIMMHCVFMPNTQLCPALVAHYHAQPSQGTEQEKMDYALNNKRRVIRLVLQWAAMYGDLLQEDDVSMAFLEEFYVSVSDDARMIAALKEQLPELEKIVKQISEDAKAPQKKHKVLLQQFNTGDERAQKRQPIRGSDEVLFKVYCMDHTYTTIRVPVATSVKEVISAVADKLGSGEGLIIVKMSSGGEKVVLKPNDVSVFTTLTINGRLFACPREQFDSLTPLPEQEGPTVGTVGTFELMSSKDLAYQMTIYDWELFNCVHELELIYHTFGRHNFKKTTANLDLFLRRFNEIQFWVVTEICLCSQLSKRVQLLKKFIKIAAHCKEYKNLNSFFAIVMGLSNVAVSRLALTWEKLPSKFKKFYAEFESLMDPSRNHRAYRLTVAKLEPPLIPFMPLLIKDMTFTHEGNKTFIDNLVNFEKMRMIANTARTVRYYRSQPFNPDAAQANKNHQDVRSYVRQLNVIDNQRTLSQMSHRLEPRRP
# Sequence of Glucocorticoid receptor (Homo sapiens) (P04150 whole entry, looked up, the tested form may be a part): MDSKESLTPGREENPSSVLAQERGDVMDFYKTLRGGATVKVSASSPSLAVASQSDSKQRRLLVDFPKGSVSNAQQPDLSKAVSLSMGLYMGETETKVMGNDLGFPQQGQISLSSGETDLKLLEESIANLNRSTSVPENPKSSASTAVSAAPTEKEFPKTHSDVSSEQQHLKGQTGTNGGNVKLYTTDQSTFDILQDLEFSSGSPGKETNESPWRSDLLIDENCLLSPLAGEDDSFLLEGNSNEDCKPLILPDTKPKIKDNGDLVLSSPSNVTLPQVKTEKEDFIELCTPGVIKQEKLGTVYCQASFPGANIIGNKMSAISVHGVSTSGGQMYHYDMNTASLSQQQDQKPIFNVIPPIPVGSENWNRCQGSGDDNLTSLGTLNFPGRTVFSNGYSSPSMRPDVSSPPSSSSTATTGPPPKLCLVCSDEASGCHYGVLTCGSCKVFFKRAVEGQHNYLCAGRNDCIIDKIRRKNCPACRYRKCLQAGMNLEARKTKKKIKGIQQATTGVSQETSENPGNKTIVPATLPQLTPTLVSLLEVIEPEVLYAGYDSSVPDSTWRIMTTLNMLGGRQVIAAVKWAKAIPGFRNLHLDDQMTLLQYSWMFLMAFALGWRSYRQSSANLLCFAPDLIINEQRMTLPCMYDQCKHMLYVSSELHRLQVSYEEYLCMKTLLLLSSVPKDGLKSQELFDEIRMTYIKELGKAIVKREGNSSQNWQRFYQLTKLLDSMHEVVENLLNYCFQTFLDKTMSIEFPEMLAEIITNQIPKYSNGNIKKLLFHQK
smiles,measurement,setting,value
COC(=O)c1ccc(Cn2nc(-c3cc(C)ccc3C)ccc2=O)cc1,Potency,[1],inactive
same,Potency,[2],inactive
same,Potency,[3],inactive
same,Potency,[4],inactive
Brc1ccc(CSc2nccn2-c2ccccc2)cc1,Potency,[1],inactive
same,Potency,[2],inactive
same,Potency,[3],inactive
same,Potency,[4],1.58 µM (active)
COc1ccc(C(=O)N(CCc2ccccc2)Cc2cccs2)c(OC)c1,Potency,[1],inactive
same,Potency,[2],inactive
same,Potency,[3],inactive
same,Potency,[4],inactive
c1ccc(-c2cnn3c(-c4ccccc4)c(-c4ccccc4)nc3n2)cc1,Potency,[5],inactive
same,Potency,[1],inactive
same,Potency,[2],inactive
same,Potency,[3],inactive
Cn1ccc(=Nc2ccc(NC(=O)c3ccc(N=c4ccn(C)c5ccc([N+](=O)[O-])cc45)cc3)cc2)cc1,Potency,[6],9.53 µM (active)
same,Potency,[7],4.23 µM (active)
same,Potency,[1],42.6 µM (active)
same,Potency,[2],16.9 µM (active)
same,Potency,[3],inactive
CCCCn1c(=O)[nH]c2nc3cc(N)ccc3nc2c1=O,Potency,[5],6.51 µM (active)
same,Potency,[1],inactive
same,Potency,[2],inactive
same,"activity change, negative = inhibition",[3],79.1% [at 30.8 µM]
CCOc1ccc(C(=O)CCc2nc3ccccc3s2)cc1,Potency,[1],inactive
same,"activity change, negative = inhibition",[3],-7.41% [at 30.8 µM]
CCOc1ccc(S(=O)(=O)Nc2cc(SCC(=O)O)c(O)c3ccccc23)cc1,Potency,[1],67.5 µM (active)
same,Potency,[3],inactive
same,Potency,[4],56.2 µM (active)
C[n+]1ccc(/C=C/c2c[nH]c3ccccc23)cc1,Potency,[1],inactive
same,Potency,[3],inactive
same,Potency,[4],35.5 µM (active)
COc1cccc(Nc2ncc3nc(-c4cc(F)cc(F)c4)c(=O)n(CCC#N)c3n2)c1,Potency,[8],> 11.4 µM
same,outcome,[9],inactive
same,Potency,[10],> 9.22 µM
same,Potency,[11],> 46 µM
same,Potency,[12],inactive
same,Potency,[13],inactive
same,outcome,[14],inactive
same,Potency,[1],inactive
same,Potency,[2],inactive
CN1CC=C2C(C#N)=C(N)C(C#N)(C#N)C(c3ccsc3)C2C1 (stereo unspecified),Potency,[1],inactive
same,Potency,[3],inactive
COc1cccc(Nc2ncc3nc(-c4ccc(F)cc4)c(=O)n(CCC#N)c3n2)c1,Potency,[8],> 11.4 µM
same,"activity change, negative = inhibition",[15],-6.29%
same,outcome,[9],inactive
same,Potency,[10],> 9.22 µM
same,Potency,[12],inactive
same,Potency,[13],inactive
same,Potency,[16],3.16 µM (active)
same,Potency,[1],inactive
same,Potency,[2],inactive
O=c1c(/C=C(\O)c2ccccc2)nc2ccccc2n1-c1ccccc1,Potency,[5],16.3 µM (active)
same,Potency,[1],inactive
same,Potency,[2],inactive
same,"activity change, negative = inhibition",[3],-1.75% [at 30.8 µM]
COc1cc2c3nnc(-c4ccc(F)cc4)c-3cn(Cc3cccc(C)c3)c2cc1OC,Potency,[1],inactive
same,Potency,[3],inactive
same,Potency,[4],inactive
CC(=O)N1CCC2(CCCN(c3ccc(-c4ccccc4)cc3)C2)CC1,Potency,[8],> 11.4 µM
same,"activity change, negative = inhibition",[17],-10.1%
same,"activity change, negative = inhibition",[15],-24.3%
same,outcome,[9],inactive
same,Potency,[11],> 46 µM
same,Potency,[12],inactive
same,Potency,[13],inactive
same,Potency,[1],inactive
same,Potency,[2],inactive
CN(C)c1ncc2nc(CCc3ccccc3)c(=O)n(-c3ccccc3)c2n1,Potency,[8],> 11.4 µM
same,"activity change, negative = inhibition",[15],12.7%
same,outcome,[9],inactive
same,Potency,[10],> 9.22 µM
same,Potency,[11],> 46 µM
same,Potency,[12],inactive
same,Potency,[16],6.31 µM (active)
same,outcome,[14],inactive
same,Potency,[1],inactive
same,Potency,[2],inactive
Cc1ccc(-c2nc(S(=O)(=O)c3ccc(C)cc3)c(N3CCOCC3)o2)cc1,Potency,[1],inactive
same,Potency,[3],inactive
O=C1OC(c2ccccc2)(c2ccccc2)c2ccccc21,Potency,[1],inactive
same,"activity change, negative = inhibition",[3],2.72% [at 30.8 µM]
Cc1ccc2oc(=O)n(Cc3ccc(OC(C)C)cc3)c2c1,Potency,[1],inactive
same,Potency,[3],inactive
COC(=O)c1cc2ccccc2n1S(=O)(=O)c1ccccc1,Potency,[1],inactive
same,Potency,[3],inactive
CCCCN1C(=O)/C(=C/C=C2/CC(C)(C)CN2C)SC1=S,Potency,[1],inactive
same,Potency,[3],inactive
CN1c2ccccc2C(C)(C)C12C=Nc1c(cc(N3CCOCC3)c3ccccc13)O2 (stereo unspecified),Potency,[1],inactive
same,Potency,[3],inactive
CC(C)(C)C1COc2ccccc2N1C(=O)c1ccccc1Cl (stereo unspecified),Potency,[1],inactive
same,Potency,[2],30.1 µM (active)
same,Potency,[4],inactive
CC[n+]1c(/C=C/C=C/N(C(C)=O)c2ccccc2)sc2ccccc21,Potency,[1],84.9 µM (active)
same,Potency,[3],inactive
